# Results from PubChem BioAssay AID1903 (Southern Research Specialized Biocontainment Screening …, 2009).
# The whole screen tested about 310,000 compounds, of which about 1,200 (0.39%) were called active. No rule for the calls is given here. A selection follows. Entries with a potency or affinity are not part of this list.
# Target: Large T antigen (Simian virus 40) (UniProt P03070)
# Assay: TAg ATPase/helicase activity blockers – biochemical (AID 1903)
# Conditions: SV40 large T antigen ATPase/helicase inhibition assay; at 20 µM; stronger effect = higher value
# Sequence of Large T antigen (Simian virus 40) (P03070 whole entry, looked up): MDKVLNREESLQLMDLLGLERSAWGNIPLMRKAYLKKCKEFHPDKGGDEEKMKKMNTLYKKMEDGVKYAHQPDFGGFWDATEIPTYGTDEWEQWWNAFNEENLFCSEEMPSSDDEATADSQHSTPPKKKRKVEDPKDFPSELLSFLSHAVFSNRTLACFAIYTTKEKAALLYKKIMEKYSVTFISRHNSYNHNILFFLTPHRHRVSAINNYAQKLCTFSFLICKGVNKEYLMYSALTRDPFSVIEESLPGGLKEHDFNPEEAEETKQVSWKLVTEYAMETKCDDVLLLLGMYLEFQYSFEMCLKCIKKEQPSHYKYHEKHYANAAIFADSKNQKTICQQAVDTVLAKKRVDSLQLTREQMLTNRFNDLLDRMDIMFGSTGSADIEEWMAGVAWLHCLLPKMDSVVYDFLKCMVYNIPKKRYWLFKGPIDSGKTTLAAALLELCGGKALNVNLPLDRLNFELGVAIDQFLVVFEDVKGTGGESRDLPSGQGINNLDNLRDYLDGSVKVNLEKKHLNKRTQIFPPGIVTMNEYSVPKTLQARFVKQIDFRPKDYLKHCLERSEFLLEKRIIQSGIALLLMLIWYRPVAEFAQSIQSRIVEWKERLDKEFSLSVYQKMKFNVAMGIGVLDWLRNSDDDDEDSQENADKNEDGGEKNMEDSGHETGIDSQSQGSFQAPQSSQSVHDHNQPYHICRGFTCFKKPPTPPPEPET
row,Compound,inhibition
1,Nc1nc(-c2ccccc2)c(-c2ccc([N+](=O)[O-])cc2)s1,2.8% (inactive)
2,Nc1nc(-c2ccccc2)c(-c2ccccc2)s1,22% (inactive)
3,O=C(Nc1cccc(S(=O)(=O)N2CCCC2)c1)c1cccnc1,8.88% (inactive)
4,CCn1c(C)nc2cc(C(=O)NNC(=S)NC(=O)c3ccccc3)ccc21,22.4% (inactive)
5,COc1ccc(C(=O)Nc2ccc(NC(=O)C3CC3)cn2)cc1,10.7% (inactive)
6,N#C/C(=C\c1ccc(Sc2nc3ccccc3[nH]2)o1)c1ccccc1,13% (inactive)
7,N#C/C(=C/c1ccc(Sc2nc3ccccc3[nH]2)o1)c1cccc(F)c1,0.21% (inactive)
8,CC(C)N1C(=O)S/C(=C/c2ccc(Sc3nc4ccccc4[nH]3)o2)C1=O,7.29% (inactive)
9,CCN1C(=O)S/C(=C/c2ccc(Sc3nc4ccccc4[nH]3)o2)C1=O,10.6% (inactive)
10,N#C/C(=C/c1ccc(Sc2nc3ccccc3[nH]2)o1)c1cccc(Br)c1,-8.47% (inactive)
11,C=CCN1C(=O)S/C(=C/c2ccc(Sc3nc4ccccc4[nH]3)o2)C1=O,6.66% (inactive)
12,O=C(NCc1ccco1)/C(=C/c1ccc(F)cc1)NC(=O)c1ccccc1,5.2% (inactive)
13,O=C(O)CC1(CC(=O)Nc2ccc3ccccc3n2)CCCCC1,10.8% (inactive)
14,Cc1cccc(N=C2N=C(N)c3ccccc32)c1,0.797% (inactive)
15,COc1ccc(-c2nc3ccccn3c2NC2CCCCC2)cc1SC1CCCCC1,9.08% (inactive)
16,COc1ccc(-c2cn(Cc3ccc(C)cc3)nn2)cc1,5.41% (inactive)
17,COCCOC(=O)C1=C(C)NC(=O)NC1c1cn(-c2ccccc2)nc1-c1cccs1 (configuration not stated),8.59% (inactive)
18,Cc1cccc(Oc2ccccc2N)c1,-2.44% (inactive)
19,O=C(Nc1ccc(N2CCN(c3ccc(O)cc3)CC2)cc1)Oc1ccccc1,16.3% (inactive)
20,CC(=O)Nc1ccc(NC(=O)Oc2ccccc2)cc1,16.2% (inactive)
21,O=C(CC1C(=O)NCCN1CC(c1ccccc1)c1ccccc1)NC1CC1 (configuration not stated),3.88% (inactive)
22,OCC1(CCCc2ccccc2)CCN(C2CCC2)CC1,4.13% (inactive)
23,O=C(COC(=O)C1=COCCO1)NCc1ccc(F)cc1,17.7% (inactive)
24,Cc1ccccc1OCCC(=O)Nc1ccc(F)c(Cl)c1,7.2% (inactive)
25,CCCCCCCCC1=NCCc2c1[nH]c1ccccc21,7.25% (inactive)
26,Cc1cc(=O)[nH]c2cc(O)ccc12,12.9% (inactive)

row,Compound,inhibition
1,COc1cccc(C=Nc2ccccc2C(=O)Nc2ccccc2)c1O,1.08% (inactive)
2,Nc1cc(-c2ccc(Cl)cc2)nn1S(=O)(=O)c1ccccc1,0.87% (inactive)
3,COc1ccc(/C=C(\C#N)C(=O)Nc2cccc3ncccc23)cc1OC,6.66% (inactive)
4,N#C/C(=C/c1ccc(N2CCOCC2)o1)C(=O)Nc1ccccc1,8.94% (inactive)
5,N#C/C(=C\c1ccc(O)c(Br)c1)C(=O)NCc1ccccc1,12.1% (inactive)
6,COc1cc(/C=C(\C#N)C(=O)Nc2cccc3ncccc23)ccc1O,3.35% (inactive)
7,COc1ccc(/C=C(\C#N)C(=O)NCc2ccccc2)cc1O,8.17% (inactive)
8,CCc1ccc(NC(=O)/C(C#N)=C\c2ccc(OC)c(C(=O)O)c2)cc1,1.43% (inactive)
9,COc1ccc(/C=C(/C#N)C(=O)Nc2ccccc2C)cc1C(=O)O,9.24% (inactive)
10,N#C/C(=C/c1ccc(N2CCCCC2)o1)C(=O)Nc1ccc(Cl)cc1,22.3% (inactive)
11,CCOP(=O)(O)c1ccccc1OCCOCCOc1ccccc1P(=O)(O)OCC,-4.92% (inactive)
12,COc1ccc(Cl)cc1Nc1nc(-c2sc(NC(=O)c3ccccc3)nc2C)cs1,2.67% (inactive)
13,CCOC(=O)Cn1c(=NC(=O)C(C)C)sc2c(C)cc(C)cc21,14% (inactive)
14,CCCc1nnc(NC(=O)CCC(=O)N2CCCCC2CC)s1 (configuration not stated),6.09% (inactive)
15,CC(NC(=O)/C(C#N)=C/c1ccc(C(=O)O)cc1)c1ccccc1 (configuration not stated),2.43% (inactive)
16,COc1ccc(/C=C(\C#N)C(=O)NC(C)c2ccccc2)cc1O (configuration not stated),4.31% (inactive)
17,CN1C(=O)S/C(=C\c2ccccc2OCc2ccc(C(=O)O)cc2)C1=O,10.5% (inactive)
18,O=C1NC(=S)N/C1=C\c1ccccc1OCc1ccc(C(=O)O)cc1,11.5% (inactive)
19,N#C/C(=C\c1ccc(O)c(O)c1)C(=O)NCCCc1ccccc1,37.7% (inactive)
20,COc1cc(/C=C(\C#N)C(=O)NCCc2ccccc2)cc(OC)c1O,23.4% (inactive)
21,COc1cc(/C=C(\C#N)C(=O)N2CCc3ccccc32)ccc1O,57% (inactive)
22,O=C(C(=O)N1CCCc2ccccc21)N1CCCc2ccccc21,-4.81% (inactive)
23,Cc1nnc(NC(=O)CSc2n[nH]c(-c3ccccc3)n2)s1,-0.77% (inactive)
24,O=C(CC(C(=O)N1CCc2ccccc21)n1ccnc1)NCC1CCCO1 (configuration not stated),2.93% (inactive)
25,COc1ccccc1N(C)S(=O)(=O)c1ccc(C(=O)OCC(=O)NCC(F)(F)F)cc1,21.8% (inactive)
26,COc1ccc(OCCCC(=O)OCC(=O)NNC(=O)c2ccc([N+](=O)[O-])cc2)cc1,11.8% (inactive)

row,Compound,inhibition
1,COc1ccc2c(=O)c(N3C(=O)c4ccccc4C3=O)c(C)oc2c1,0.21% (inactive)
2,COc1ccc(C)cc1NC(=O)Nc1ccc2c(c1)CCC2,-11.4% (inactive)
3,N#C/C(=C/c1ccc(O)c([N+](=O)[O-])c1)C(=O)Nc1ccccc1,6.93% (inactive)
4,N#C/C(=C/c1ccc(C(=O)O)cc1)C(=O)Nc1ccccc1,2.52% (inactive)
5,COc1cc(/C=C(/C#N)C(=O)Nc2ccccc2)c(Br)cc1OCc1ccc(C(=O)O)cc1,12.2% (inactive)
6,COC(=O)c1ccc(COc2ccccc2/C=C(\C#N)C(=O)Nc2ccc(C)cc2)cc1,3.16% (inactive)
7,CCOC(=O)Cc1csc(NC(=O)CCCN2C(=O)c3ccccc3C2=O)n1,1.05% (inactive)
8,Cc1[nH]c2ccccc2c1C(Nc1nccs1)c1ccncc1 (configuration not stated),0.2% (inactive)
9,CCOc1ccc(NC(=O)CCn2c(=O)[nH]c3ccsc3c2=O)cc1,9.67% (inactive)
10,Cc1ccc(S(=O)(=O)N(C)C)cc1NC(=O)CSc1nc2ccccc2c(=O)n1CC1CCCO1 (configuration not stated),23.7% (inactive)
11,O=C(Nc1ncccn1)C1=C(O)c2ccccc2S(=O)(=O)N1Cc1ccccc1,2.54% (inactive)
12,Cc1cc(Cl)c(S(=O)(=O)NC2CCCCC2)cc1OCC(=O)Nc1nncs1,1.03% (inactive)
13,Cc1ccc(NC(=O)CCNS(=O)(=O)c2ccc3c(c2)CCC(=O)N3)c(Br)c1,3.77% (inactive)
14,Cc1ccccc1NC(=O)CCNS(=O)(=O)c1ccc2c(c1)CCC(=O)N2,5.35% (inactive)
15,CC(C)(C)n1nc2c(c1NC(=O)Cc1cccc3ccccc13)CS(=O)(=O)C2,2.22% (inactive)
16,Brc1cccc(Cn2c(-c3cncs3)nc3ccccc32)c1,12% (inactive)
17,CC(=O)c1cccc(NC(=O)COC(=O)COc2ccccc2C)c1,2.51% (inactive)
18,COc1cc2ccc(=O)oc2cc1O,2.12% (inactive)
19,CC(C)c1cc2cc3ccc(=O)oc3cc2o1,4.47% (inactive)
20,O=C1CCCc2[nH]nc(-c3cccnc3)c21,12% (inactive)
21,Cc1c(C)c2cc(Cl)c(O)c(CN(C)C)c2oc1=O,6.8% (inactive)
22,Cc1c(Br)c(=O)oc2c(Br)c(O)ccc12,23.7% (inactive)
23,C/C(=N\N=C\c1ccccc1F)c1nnn(-c2nonc2N)c1C,-1.72% (inactive)
24,O=C(NCc1ccc(Cl)cc1)c1cnn2ccccc12,3.57% (inactive)
25,O=C(O)C1CCCCC1C(=O)Nc1ccccc1Nc1ccccc1 (configuration not stated),20.9% (inactive)
26,O=C(Nc1ccc(Nc2ccccc2)cc1)c1ccccc1,16.9% (inactive)

row,Compound,inhibition
1,CC(=O)Nc1ccc(Nc2ccccc2)cc1,23.7% (inactive)
2,O=C(O)C1CCCCC1C(=O)Nc1ccc(-c2ccccc2)cc1 (configuration not stated),-3.79% (inactive)
3,CCC(=O)Nc1ccc(Nc2ccccc2)cc1,33.2% (inactive)
4,O=C(Nc1ccccc1)Nc1ccc(Nc2ccccc2)cc1,25.8% (inactive)
5,O=C(Nc1ccc(F)cc1)N1CCOCC1,0.68% (inactive)
6,O=C(Nc1ccccc1)N1CCOCC1,12.8% (inactive)
7,CC(=O)COc1ccc2c(c1C)O/C(=C\c1ccco1)C2=O,35.5% (inactive)
8,CCN1C(=O)CC(c2ccc(OC(C)C)cc2)C1=O (configuration not stated),-0.45% (inactive)
9,CC[C@H](C)[C@H](NC(N)=O)C(=O)Nc1ccc(NC(C)=O)cc1,9.4% (inactive)
10,CCOC(=O)c1cnc(N)nc1C(F)(F)F,-4.94% (inactive)
11,O=C(COC(=O)c1ccc2c(c1)OCCO2)Nc1cc(S(=O)(=O)N2CCOCC2)ccc1Cl,12.3% (inactive)
12,COCCn1c(N2CCCC2)nc2c1c(=O)[nH]c(=O)n2C,5.19% (inactive)
13,Cc1ccc(-c2nnc(CCC(=O)N(C)Cc3nccs3)o2)s1,-8.55% (inactive)
14,Nc1cccc(S(=O)(=O)c2ccc(N)c(N)c2)c1,25.5% (inactive)
15,Nc1ccc(S(=O)(=O)c2ccc(N)c(N)c2)cc1,20.9% (inactive)
16,O=C(c1cnn2c(C(F)F)cc(-c3ccccc3)nc12)N1CCCCC1c1cccnc1 (configuration not stated),1.99% (inactive)
17,COc1ccc(NC(=O)c2ccc3c(c2)NC(=O)CO3)cc1OC,-1.26% (inactive)
18,Cc1ccccc1S(=O)(=O)Cc1ccc(C(=O)NC2CC2)o1,11.4% (inactive)
19,CCOc1cc(/C=C2/C(=N)N3N=C(CC)SC3=NC2=O)ccc1OC(=O)c1ccco1,1.88% (inactive)
20,COc1cc(/C=C2/C(=N)N3N=C(C)SC3=NC2=O)ccc1OS(=O)(=O)c1ccc(C)cc1,3.08% (inactive)
21,COc1cc(/C=C2\SC(c3ccc(C)cc3)=NC2=O)ccc1O,23.4% (inactive)
22,CCC1=NN2C(=N)/C(=C/c3ccc(OS(=O)(=O)c4ccc(C)cc4)c(OC)c3)C(=O)N=C2S1,15.3% (inactive)
23,CCC1=NN2C(=N)/C(=C\c3ccc(OCCOc4ccccc4)c(OC)c3)C(=O)N=C2S1,10.4% (inactive)
24,COc1cc(/C=C2\C(=N)N3N=C(S(C)(=O)=O)SC3=NC2=O)ccc1OS(=O)(=O)c1ccccc1,26.3% (inactive)
